An excerpt weighted towards active compounds, which were near 2.5% of everything screened.
MEKK2 WT-MEK5: raises or lowers MEK5 binding to wildtype human MEKK2 PB1 domain | 290,000 tested, 1.1% active | binding response (% of control), % at 10 µM | Q9Y2U5 | bead flow cytometry, Alexa488-MEK5 binding to MEKK2 WT; actives lie on both sides | AID 1531; in the data active means binding response below about 67% or above about 130%; inconclusive means no clear call, values can overlap the other calls; inactive means in between
MEKK3 PB1 HTS: MEKK3-MEK5 PB1 interaction, increase or decrease; bead-based flow cytometry, Alexa488-MEK5 binding to MEKK3; actives lie on both sides; 0 = blocked by unlabeled MEK5, 100 = vehicle; binding response (% of control), % at 10 µM; 290,000 tested, 1.4% active;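 active means binding response more than 3 SD above or below the average of its plate-row segment, actives on both sides; inconclusive means wells at one plate position flagged as instrument error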;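 further: Alexa488 bead fluorescence after subtracting the streptavidin-only scavenger bead signal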
Target sequence (Q99759 whole entry, looked up): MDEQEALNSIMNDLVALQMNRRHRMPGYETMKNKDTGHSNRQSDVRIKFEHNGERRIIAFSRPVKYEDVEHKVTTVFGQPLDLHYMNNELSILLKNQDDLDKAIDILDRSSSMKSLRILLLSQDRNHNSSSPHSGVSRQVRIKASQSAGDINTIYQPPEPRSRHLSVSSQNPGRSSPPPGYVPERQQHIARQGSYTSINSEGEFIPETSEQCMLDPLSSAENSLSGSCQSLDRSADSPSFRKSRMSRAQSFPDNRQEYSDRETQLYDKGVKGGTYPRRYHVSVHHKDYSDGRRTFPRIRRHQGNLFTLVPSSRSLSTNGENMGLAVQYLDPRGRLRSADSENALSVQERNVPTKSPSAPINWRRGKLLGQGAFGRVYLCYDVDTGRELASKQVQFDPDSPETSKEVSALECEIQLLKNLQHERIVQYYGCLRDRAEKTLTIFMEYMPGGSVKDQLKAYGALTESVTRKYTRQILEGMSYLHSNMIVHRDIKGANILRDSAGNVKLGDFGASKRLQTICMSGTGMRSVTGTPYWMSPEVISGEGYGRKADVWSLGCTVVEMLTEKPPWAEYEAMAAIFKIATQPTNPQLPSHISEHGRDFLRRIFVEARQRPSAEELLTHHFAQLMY
MEKK2mut PB1 HTS: signal of MEK5 binding to mutant human MEKK2 PB1 domain; bead flow cytometry, Alexa488-MEK5 binding to MEKK2 mutant; 290,000 tested, 0.35% active; percent response, % at 10 µM; AID 1530; in the data active means percent response above about 24%, passing the limit was not always enough
UBC13 polyUb: blocks human UBC13 polyubiquitin chain formation; P61088; TR-FRET; inhibition, % at 20 µM; 330,000 tested, 0.47% active; in the data active means inhibition above about 45%, passing the limit was not always enough; inconclusive means no clear call, values can overlap the other calls
Rce1 inhib: blocks yeast Ras-converting enzyme | Q03530 | yeast membranes, quenched prenylated peptide cleavage fluorescence | calls only | 290,000 tested, 0.27% active;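 active means fall in fluorescence gain of 50% or more versus controls, with final raw signal at or below 3038400; inconclusive means same 50% fall but final raw signal above 3038400; inactive means fall in fluorescence gain under 50%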;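 further: plate controls were neutral control wells for no effect and wells lacking membranes for full effect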
MEKK2wt confirm: raises or lowers MEK5 binding to wildtype human MEKK2, retest | shares compounds with MEKK3 PB1 HTS | bead flow cytometry, Alexa488-MEK5 binding to MEKK2 WT; actives lie on both sides | binding response (% of control), % at 10 µM | 5,900 tested, 2.4% active; in the data active means binding response below about 16% or above about 210%; inactive means in between
MEKK2mut-MEK5: signal of MEK5 binding to mutant human MEKK2, retest. bead flow cytometry, Alexa488-MEK5 binding to MEKK2 mutant. shares compounds with MEKK3 PB1 HTS. percent response, % at 10 µM. 5,900 tested, 2% active; in the data active means percent response mostly above about 71%, no sharp cut-off; inactive means mostly below about 38%;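 further: higher means compound restores mutant binding toward wildtype level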
MEKK3-MEK5 inh: confirmation of inhibitors of MEK5 binding to human MEKK3; shares compounds with MEKK3 PB1 HTS; 5,900 tested, 1.8% active; AID 1894; binding response (% of control), % at 10 µM; bead flow cytometry, Alexa488-MEK5 binding to MEKK3; hits give low values;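 active means binding response below 72% of control, or above a set upper limit, though filed actives all read lower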;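 further: 100% = DMSO only wells and 0% = binding blocked by excess unlabeled MEK5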
* = called active by the depositor; i = inactive; ? = inconclusive; · = no result given; + = active, no number; [ ] = remark or other dose.

SMILES	MEKK2 WT-MEK5	MEKK3 PB1 HTS	MEKK2mut PB1 HTS	UBC13 polyUb	Rce1 inhib	MEKK2wt confirm	MEKK2mut-MEK5	MEKK3-MEK5 inh
Cc1c(N2C(=O)C(=O)/C(=C(/O)c3ccccc3)C2c2ccc(F)cc2)c(=O)n(-c2ccccc2)n1C (stereo unspecified)	112	102	17	-6	i	·	·	·
CCOc1cccc(SCc2noc(C(=O)NCC3CCCO3)c2C(=O)O)c1 (stereo unspecified)	106	106	5	-6	i	·	·	·
CCOC(=O)c1c(NC(=O)CCC(=O)N2CCOCC2)sc2c1CC(C)(C)OC2	85	79*[inhibitor]	-1	-14	i	100	6	101
Cc1noc(C)c1CSCC(=O)Nc1nc2ccc(S(C)(=O)=O)cc2s1	·	·	·	2	i	·	·	·
Cc1ccc(-n2nnnc2-c2ccccc2)cc1	96	96	-2	11	i	·	·	·
O=C(CSc1nc(O)c(Cc2ccccc2)c(=O)[nH]1)N1CCOCC1	118	131*	31	4	i	98	2	99
COC(=O)c1cc(C#N)c(OC(C)C)nc1C	123	142*	7	5	i	98	-3	97
Cc1cc(C)nc(SCc2ccc(C(=O)N/N=C/C3CCCCC3)cc2)n1	99	106	0	-16	i	·	·	·
CN(C)CCCN(C(=O)COc1ccccc1)c1nc2cc3c(cc2s1)OCO3	118	101	13	5	i	·	·	·
CC1CCCN(c2nc3c(c(=O)[nH]c(=O)n3C)n2CCSc2nc3ccccc3o2)C1 (stereo unspecified)	101	82*[inhibitor]	-13	-4	i	108	10	108
Fc1cccc(NC(=S)NCCCN2CCOCC2)c1	95	98	-3	-3	i	·	·	·
CSc1ccc(/C=N/N2CCN(Cc3ccc(Cl)cc3)CC2)cc1	4.0*[inhibitor]	3.0*[inhibitor]	-46	-4	i	105	-1	103
O=C(C1=C[C@@H](c2ccc(C(F)(F)F)cc2)C[C@@H](OCCCCO)O1)N1CCN(Cc2ccccc2)CC1	103	73*[inhibitor]	2	17	i	107	3	104
Cc1cc2cc(CNC(=S)NC3CCCCC3)ccc2n1C	106	107	-1	8	i	·	·	·
Cc1cccc(C(=O)N2CCc3cc(-c4nc(NC(=O)CN5CCCC5)sc4C)ccc32)c1	106	102	3	12	i	·	·	·
COCc1ccc(CN2CCC(C(=O)Nc3cccc(-c4cscn4)c3)CC2)o1	109	104	4	-2	i	·	·	·
N#Cc1cccc(Oc2ccc(-c3cnc4ccccc4n3)cc2)c1C#N	100	130*	-1	-2	i	98	-5	100
CCC(C)c1ccccc1NC(=O)C(C)N(C)Cc1cccc(OC)c1 (stereo unspecified)	100	106	-2	18	i	·	·	·
COc1ccc(-c2nc(C#N)c(N3CCOCC3)o2)cc1OC	84	77*[inhibitor]	-10	-5	i	100	2	97
CC(=O)Nc1nc(NCc2ccccc2Cl)n(-c2ccccc2)n1	111	107	7	-6	i	·	·	·
CCOc1ccc(Cl)cc1CSc1ncn[nH]1	1.0*[inhibitor]	1.0*[inhibitor]	-31	7	i	96	-15	88
CN(C)CCCN(C(=O)c1ccc(S(=O)(=O)N2CCc3ccccc3C2)cc1)c1nc2c(F)cc(F)cc2s1	·	·	·	24	i	·	·	·
Cc1csc2ncc(C(=O)NCCC(c3ccccc3)c3ccccc3)c(=O)n12	123	130*	27	13	·	101	3	97
O=C(COC(=O)c1ccc2c(=O)n3c(nc2c1)CCC3)Nc1ccc(OC(F)F)cc1	95	99	-1	3	i	·	·	·
CN1CCN(S(=O)(=O)c2ccc3c(c2)NC(=O)C2CCCN32)CC1 (stereo unspecified)	102	108	0	-1	i	·	·	·
SMILES	MEKK2 WT-MEK5	MEKK3 PB1 HTS	MEKK2mut PB1 HTS	UBC13 polyUb	Rce1 inhib	MEKK2wt confirm	MEKK2mut-MEK5	MEKK3-MEK5 inh
Nc1nc2ccccc2n1C(=O)c1ccc(F)cc1	96	98	-8	2	i	·	·	·
O=C(NCc1ccc(C(F)(F)F)cc1)C1CC(c2ccc(C(F)(F)F)cc2)=NO1 (stereo unspecified)	97	105	1	-1	i	·	·	·
CC(C)(C)c1ccc(C(=O)CC(=O)c2cc(Cl)ccc2O)cc1	91	94	-9	-5	i	·	·	·
CC(C)(C)c1ccc(C(=O)N/N=C2\C3CN4CCN(C3)CC2(c2ccccc2)C4)cc1	106	132*	0	-4	i	100	-4	101
NCCSc1c(-c2ccccc2)[nH]c2ccccc12	146*	118	25*	18	i	141	35	109
CCOC(=O)C1=C(C)NC(=O)C1CC(=O)Nc1ccccc1 (stereo unspecified)	115	125*	6	5	i	102	2	99
Cc1ccccc1C(C(=O)NC1CCCCC1)N(C(=O)c1ccccn1)c1cccnc1 (stereo unspecified)	100	98	-1	2	i	·	·	·
Cc1cc(NC(=O)c2ccccc2Cl)no1	59	35*[inhibitor]	-30	12	i	106	-1	99
Cc1ccc(S(=O)(=O)NCc2ccccc2)cc1C(=O)NC1CCC(C)CC1 (stereo unspecified)	108	104	7	6	i	·	·	·
Cc1ccccc1OCc1nnc(SCC(=O)N2CCc3ccccc32)n1C	2.0*[inhibitor]	2.0*[inhibitor]	-3	5	i	100	-1	102
CC1=N/C(=C\c2ccc([N+](=O)[O-])cc2)C(=O)N1c1cc(Cl)ccc1C	52*[inhibitor]	90	-3	-7	i	81	-17	95
CC12CN3CC(C)(CN(C1)C3c1ccc(F)cc1)C2 (stereo unspecified)	115	130*	1	10	i	103	-3	98
